# Measurements as given in PubChem BioAssay AID2057 (The Scripps Research Institute Molecular Screening Center, 2009).
# The whole screen tested about 320,000 compounds, of which about 2,100 (0.66%) were called active. The sample as a whole holds a higher share of actives than the screen did. A number with no mark means an inactive call.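 How the source made its calls: active means inhibition above the mean inhibition of all tested compounds plus 3 SD, set per campaign (cut at about 40% in these data); inactive means the rest.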
# Target: Induced myeloid leukemia cell differentiation protein Mcl-1 (Homo sapiens) (UniProt Q07820)
# Assay: MCL1-BIM peptide interaction disruptors – biochemical, fluorescence polarization, primary screen (AID 2057);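 further: 0% = DMSO wells and 100% = unlabeled Bim-BH3 peptide control; higher means more loss of mP so more displacement of Bim peptide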
# Conditions: GST-MCL1 / FITC-Bim-BH3 fluorescence polarization; at 10.9 µM; hits give high values
# Sequence of Induced myeloid leukemia cell differentiation protein Mcl-1 (Homo sapiens) (Q07820 whole entry, looked up): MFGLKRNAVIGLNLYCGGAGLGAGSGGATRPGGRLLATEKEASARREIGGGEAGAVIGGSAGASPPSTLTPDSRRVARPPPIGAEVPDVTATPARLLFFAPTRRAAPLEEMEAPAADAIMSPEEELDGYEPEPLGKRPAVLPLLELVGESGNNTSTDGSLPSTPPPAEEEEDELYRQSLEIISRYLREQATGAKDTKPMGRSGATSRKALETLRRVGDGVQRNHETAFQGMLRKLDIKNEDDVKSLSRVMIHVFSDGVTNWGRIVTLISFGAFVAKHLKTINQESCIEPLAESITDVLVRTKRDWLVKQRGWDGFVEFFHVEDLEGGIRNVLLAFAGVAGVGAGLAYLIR
row,SMILES,inhibition
1,CCCn1c(C2CCCN2c2nc(-c3ccc(C)cc3)cs2)nc2cc(Cl)c(N3CCCCC3)cc21 (stereo not drawn),75.2% (active)
2,CCNC(=O)CC1C(=O)N(c2ccc(OC)cc2)C(=S)N1CCc1ccncc1 (stereo not drawn),-3.91%
3,CCn1c(=S)sc2c(=O)n(CC(=O)Nc3cccc(Br)c3)c(C)nc21,-2.89%
4,COC(=O)CN(c1cccc(C(C)=O)c1)S(C)(=O)=O,0.97%
5,O=[N+]([O-])c1ccc(F)cc1Oc1nc(-c2cccnc2)nc2ccccc12,-2.6%
6,O=C(NCCc1ccccc1)C1CC1,3.41%
7,COCCn1c(N)c(N(Cc2ccccc2)C(=O)C2CCCCC2)c(=O)[nH]c1=O,0.45%
8,CC1CCCN(C(=O)c2cc(-c3ccco3)nc3ccccc23)C1 (stereo not drawn),7.17%
9,CCCC(C(=O)OCCN(CC)CC)(c1ccccc1)c1ccccc1,-3.08%
10,COc1cccc(Nc2ncccc2C(=O)O)c1,1.4%
11,Cc1noc(C)c1-c1nc(CSc2ccc(Cl)cc2)no1,7.94%
12,COc1cc([C@H](Cc2ccccc2)NC(C)=O)oc(=O)c1,59.4% (active)
13,COc1ccc(Nc2ccc([N+](=O)[O-])cn2)cn1,48.7% (active)
14,Cc1ccsc1C(=O)NCCc1ccco1,7.13%
15,CCOC(=O)CNc1nc2ccccc2n2c(C)nnc12,6.27%
16,CCC(C)CN1CCC(CO)(Cc2ccccc2Cl)CC1 (stereo not drawn),0.34%
17,CC(OC(=O)c1ccc2noc(-c3ccccc3)c2c1)C(N)=O (stereo not drawn),-8.19%
18,C=C(C)CSc1nnc(-c2ccc(C)cc2)n1N,-0.24%
19,CCCOc1ccc(C2c3c(oc4cc(C)c(C)cc4c3=O)C(=O)N2CCCN2CCOCC2)cc1 (stereo not drawn),14.2%
20,O=C(C[n+]1cc(Br)cc2ccccc21)c1ccc(F)cc1,63.3% (active)

row,SMILES,inhibition
1,CCc1nnc(SCc2cccc(F)c2)nc1CC,0.71%
2,Cc1ccc(OS(=O)(=O)c2ccc(-c3csc(C)n3)s2)c(C)c1,2.53%
3,Cc1ccc(C(=O)N/N=C/c2cccc3ccccc23)cn1,-3.5%
4,Cc1cc(OCc2cc(C(=O)NCc3cc(C(C)C)no3)no2)cc(C)c1Cl,6.88%
5,O=C1c2ccccc2C(=O)c2c1cccc2N1CCN(CCO)CC1,60.6% (active)
6,c1ccc2c(c1)CSc1sccc1C2=C1CCNCC1,8.84%
7,CCN(CC(=O)NC1CCS(=O)(=O)C1)S(=O)(=O)c1ccccc1 (stereo not drawn),-7.02%
8,O=C(c1ccc(F)c(S(=O)(=O)N2CCOCC2)c1)N(CCc1ccccc1)Cc1ccccc1,32.4%
9,O=c1ccc2c(-c3ccccc3S(=O)(=O)O)c3ccc(O)c(O)c3oc-2c1O,88.1% (active)
10,Cc1cc2ccccc2n1CCNC(=O)COc1ccc2ccccc2c1,2.6%
11,C=CCn1c(=S)[nH]c2scc(-c3ccco3)c2c1=O,67.4% (active)
12,O=C(OCC1O[C@@H](OC(=O)c2cc(O)c(O)c(O)c2)[C@@H](OC(=O)c2cc(O)c(O)c(O)c2)[C@@H](OC(=O)c2cc(O)c(O)c(O)c2)[C@@H]1OC(=O)c1cc(O)c(O)c(O)c1)c1cc(O)c(O)c(O)c1 (stereo partly drawn),74.8% (active)
13,COc1cc2c(cc1OC)C(C)N(S(=O)(=O)c1cnc(Cl)c(Cl)c1)CC2 (stereo not drawn),0.66%
14,CC1=NN(C(C)C)C(=O)C1,-2.13%
15,Cc1ccnc(NC(=O)CNC(=O)c2ccccc2)c1,6.08%
16,CCCC1OC23CCCCC2C(C#N)(C#N)C1(C#N)C(=N)O3 (stereo not drawn),95.8% (active)
17,COC(=O)c1ccc2c(c1)S(=O)(=O)NC(=NCCCN1CCOCC1)S2,-0.08%
18,C=CCOc1cccc(C2C(C(=O)c3ccc(C)o3)=C(O)C(=O)N2CCCn2ccnc2)c1 (stereo not drawn),-4.11%
19,COc1ccc(CNC(=O)c2cc3c(=O)n4ccccc4nc3n(CC3CCCO3)c2=N)cc1 (stereo not drawn),9.61%
20,CN(CC(=O)NC1CCN(Cc2ccccc2)CC1)S(=O)(=O)c1ccc(Cl)s1,3.17%

row,SMILES,inhibition
1,Cc1cc(CNC(=O)C2CCC(=O)N(CCc3ccc(Cl)cc3)C2)no1 (stereo not drawn),2.34%
2,COc1ncnc2c1N=C1CC(C)(C)CC(N)=C1S2,191% (active)
3,O=C(CCNC(=O)C1CCN(S(=O)(=O)c2ccccc2)CC1)NC1CC1,1.06%
4,Nc1ccc(C(=O)OCC(=O)NC2CCCc3ccccc32)cc1[N+](=O)[O-] (stereo not drawn),-14.1%
5,CC12CCC(C(=O)N(NC(=O)c3ccccc3O)C1=O)C2(C)C (stereo not drawn),42.7% (active)
6,CC(NC(=O)CSc1nc2c(cc1C#N)CN(C)CC2)c1ccccc1 (stereo not drawn),45% (active)
7,COc1ccc(N2CC(C(=O)N[C@@H](C)C(=O)N3CCCCC3)CC2=O)cc1 (stereo partly drawn),3.6%
8,COC/C=C/C1=CC2=CC(=O)C(C)(OC(=O)CCC(=O)OC)C(=O)C2=CO1 (stereo not drawn),64.3% (active)
9,Cc1c(C)c2ccc(OCC(=O)N3CCC(C(=O)O)CC3)c(C)c2oc1=O,-1.79%
10,C/C(=N\NC(=O)c1ccoc1C)c1ccccc1O,4.86%
11,CCCCNc1nc2ccccc2nc1NS(=O)(=O)c1cccs1,2.76%
12,CCCCCCn1c(CN2CCCC(C)C2)nc2c1c(=O)n(C)c(=O)n2C (stereo not drawn),4.79%
13,Cc1cccc(-c2c(NC(=O)c3ccco3)oc3ccc(Cl)cc3c2=O)c1,-4.25%
14,CC1(C)CCc2nc(SCc3ccccc3)c(C#N)cc2C1,-2.93%
15,CN(c1ccc(OCC(=O)O)cc1)S(=O)(=O)c1ccc2ccccc2c1,15.4%
16,CC(C)(C)c1ccc(/C=C2\Oc3c(ccc(O)c3CN3CCN(CCO)CC3)C2=O)cc1,49.7% (active)
17,CCC1(C)Cc2c(sc3nc(SC)[nH]c(=O)c23)CO1 (stereo not drawn),6.42%
18,O=C(COC(=O)c1ncc(Cl)c(Cl)c1Cl)NNC(=O)c1ccccc1,5.89%
